Experimental data reported in PubChem BioAssay (NCATS).
“And” between values parts separate entries of the source, which are not always exact repeats. Equal entries are not always repeated. Records with an inconclusive call do not appear. Entries that show only a call come without a potency. The source made the active and inactive calls. Calls come from the whole dose curve; as a rule, active = well fitted curve in the direction sought with a large enough effect; inconclusive = small, poorly fitted or top-dose-only effect, or another doubt; inactive = no such curve, though single readings can be large; an effect the other way counts as inactive or inconclusive.

Molecular target: Tyrosine-protein phosphatase non-receptor type substrate 1 (Homo sapiens) + Leukocyte surface antigen CD47 (Homo sapiens) (UniProt P78324+Q08722)
Test: CD47-SIRPalpha protein protein interaction - Alpha assay qHTS validation (AID 1347059);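 note: bead proximity luminescence from CD47 binding SIRPalpha after compound preincubation with SIRPalpha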
Conditions: AlphaScreen CD47-His/biotin-SIRPalpha binding, LOPAC; series mostly up to 38.3 µM
In short: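 Soluble extracellular domains: Avi-tag biotinylated SIRPalpha (25 nM) preincubated 30 min RT with compound, then 6His-CD47 (12.5 nM) 30 min; Ni-NTA acceptor and streptavidin donor beads (10 ug/mL) 30 min, AlphaScreen read. PBS pH 7.4, 0.05% IGEPAL.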

Sequence of Tyrosine-protein phosphatase non-receptor type substrate 1 (Homo sapiens) + Leukocyte surface antigen CD47 (Homo sapiens) (P78324 whole entry, looked up): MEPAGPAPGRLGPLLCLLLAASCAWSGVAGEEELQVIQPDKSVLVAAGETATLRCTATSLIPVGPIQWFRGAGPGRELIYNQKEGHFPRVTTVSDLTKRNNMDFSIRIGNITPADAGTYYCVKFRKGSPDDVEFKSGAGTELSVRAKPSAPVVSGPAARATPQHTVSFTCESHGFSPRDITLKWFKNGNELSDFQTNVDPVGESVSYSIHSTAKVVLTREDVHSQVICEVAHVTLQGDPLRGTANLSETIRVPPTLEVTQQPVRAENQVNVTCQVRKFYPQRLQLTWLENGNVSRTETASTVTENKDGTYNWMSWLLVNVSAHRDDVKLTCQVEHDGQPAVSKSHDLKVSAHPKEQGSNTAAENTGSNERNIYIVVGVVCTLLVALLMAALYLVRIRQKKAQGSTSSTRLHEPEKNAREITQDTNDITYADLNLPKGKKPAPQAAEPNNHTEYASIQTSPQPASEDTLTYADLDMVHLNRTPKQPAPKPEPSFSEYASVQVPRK
Sequence of Tyrosine-protein phosphatase non-receptor type substrate 1 (Homo sapiens) + Leukocyte surface antigen CD47 (Homo sapiens) (Q08722 whole entry, looked up): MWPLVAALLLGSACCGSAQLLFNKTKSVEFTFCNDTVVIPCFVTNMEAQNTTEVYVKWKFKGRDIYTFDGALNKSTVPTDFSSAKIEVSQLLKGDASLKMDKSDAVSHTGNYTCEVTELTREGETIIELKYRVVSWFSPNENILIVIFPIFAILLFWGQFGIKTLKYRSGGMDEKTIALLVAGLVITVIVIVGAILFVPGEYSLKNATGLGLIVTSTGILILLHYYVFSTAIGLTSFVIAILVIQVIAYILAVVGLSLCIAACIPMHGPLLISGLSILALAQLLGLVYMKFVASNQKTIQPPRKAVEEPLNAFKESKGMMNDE

Row | Structure (SMILES) | outcome
1 | O=C1CCC(N2C(=O)c3ccccc3C2=O)C(=O)N1 (configuration not stated) | inactive
2 | CCOC(=O)C1=C[C@]2(CC)CCCN3CCc4c(n1c1ccccc41)[C@@H]32 | inactive
3 | Cn1cnc([N+](=O)[O-])c1Sc1ncnc2nc[nH]c12 | inactive
4 | CCOC(=O)N1CCC(=C2c3ccc(Cl)cc3CCc3cccnc32)CC1 | inactive
5 | Oc1ccc(C2CNCCc3c2cc(O)c(O)c3Cl)cc1 (configuration not stated) | inactive
6 | Nc1ccc(S(=O)(=O)Nc2ccnn2-c2ccccc2)cc1 | inactive
7 | O=c1[nH]cnc2[nH]ncc12 | inactive
8 | CC(C)(C)NCC(O)c1ccc(O)c(CO)c1 (configuration not stated) | inactive
9 | O=c1n(CCCN2CCN(c3cccc(Cl)c3)CC2)nc2ccccn12 | inactive
10 | O=C(O)COCCN1CCN(C(c2ccccc2)c2ccc(Cl)cc2)CC1 (configuration not stated) | inactive
11 | CCn1cc(C(=O)O)c(=O)c2cc(F)c(N3CCNC(C)C3)c(F)c21 (configuration not stated) | inactive
12 | CC(C)NCC(O)COc1ccc(COCCOC(C)C)cc1 (configuration not stated) | inactive
13 | CCCC(CCC)C(=O)O | inactive
14 | Nc1nc2c(ncn2COCCO)c(=O)[nH]1 | inactive
15 | Cc1cnc(NC(=O)C2=C(O)c3ccccc3S(=O)(=O)N2C)s1 | inactive
16 | O=NN(CCCl)C(=O)NCCCl | inactive
17 | Cc1[nH]c(=O)c(C#N)cc1-c1ccncc1 | inactive
18 | NCCc1ccc(O)c(O)c1 | inactive
19 | CC(C[N+](C)(C)C)OC(N)=O (configuration not stated) | inactive
20 | CC(=O)Oc1ccccc1C(=O)O | inactive
21 | c1ccc([C@H]2CN3CCSC3=N2)cc1 | inactive
22 | NC[C@H](O)c1ccc(O)c(O)c1 | inactive
23 | NS(=O)(=O)c1cc2c(cc1Cl)NC=NS2(=O)=O | inactive
24 | NCCCC(N)(C(=O)O)C(F)F (configuration not stated) | inactive
25 | N[C@@H]1CONC1=O | inactive
26 | NNCCc1ccccc1 | inactive
27 | O=C1CCc2cc(OCCCCc3nnnn3C3CCCCC3)ccc2N1 | inactive

Molecular target: Parathyroid hormone/parathyroid hormone-related peptide receptor (Homo sapiens) (UniProt Q03431)
Test: qHTS for PTHR1 Agonists: Optimization Screen against the NCGC LOPAC library (AID 1347079);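 note: GloSensor cAMP luminescence in HEK-293 GP2 cells expressing human PTHR1 with IBMX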
Conditions: HEK293 GP2 PTHR1 GloSensor cAMP luminescence, 1 h; series mostly up to 57.1 µM
In short: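 Compounds were tested across a qHTS titration. PTHR1-expressing GP2 cells report cAMP rises via GloSensor luminescence after 1 hr compound exposure at 37C with IBMX present.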

Sequence of Parathyroid hormone/parathyroid hormone-related peptide receptor (Homo sapiens) (Q03431 whole entry, looked up): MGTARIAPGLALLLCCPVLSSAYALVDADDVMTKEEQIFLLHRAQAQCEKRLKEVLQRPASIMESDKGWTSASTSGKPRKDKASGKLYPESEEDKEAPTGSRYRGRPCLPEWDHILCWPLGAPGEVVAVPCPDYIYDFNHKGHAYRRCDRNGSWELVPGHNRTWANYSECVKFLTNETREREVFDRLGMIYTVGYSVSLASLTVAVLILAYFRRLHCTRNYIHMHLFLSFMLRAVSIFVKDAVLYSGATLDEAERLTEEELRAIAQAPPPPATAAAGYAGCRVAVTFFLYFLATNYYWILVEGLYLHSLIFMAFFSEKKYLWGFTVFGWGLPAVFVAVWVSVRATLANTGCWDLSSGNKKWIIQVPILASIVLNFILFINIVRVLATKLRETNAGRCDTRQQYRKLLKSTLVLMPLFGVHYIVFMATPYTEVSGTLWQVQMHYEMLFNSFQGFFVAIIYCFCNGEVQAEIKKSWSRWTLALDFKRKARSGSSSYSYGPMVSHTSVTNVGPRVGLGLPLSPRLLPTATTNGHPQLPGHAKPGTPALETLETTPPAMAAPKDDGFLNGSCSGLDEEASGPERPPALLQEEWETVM

Row | Structure (SMILES) | outcome
28 | O=C1CCC(N2C(=O)c3ccccc3C2=O)C(=O)N1 (configuration not stated) | inactive
29 | CCOC(=O)C1=C[C@]2(CC)CCCN3CCc4c(n1c1ccccc41)[C@@H]32 | inactive
30 | Cn1cnc([N+](=O)[O-])c1Sc1ncnc2nc[nH]c12 | inactive
31 | CN1CCN(CCCN2c3ccccc3Sc3ccc(C(F)(F)F)cc32)CC1 | inactive
32 | CCOC(=O)N1CCC(=C2c3ccc(Cl)cc3CCc3cccnc32)CC1 | inactive
33 | Oc1ccc(C2CNCCc3c2cc(O)c(O)c3Cl)cc1 (configuration not stated) | inactive
34 | Nc1ccc(S(=O)(=O)Nc2ccnn2-c2ccccc2)cc1 | inactive
35 | CCCCNc1cc(C(=O)O)cc(S(N)(=O)=O)c1Oc1ccccc1 | inactive
36 | O=c1[nH]cnc2[nH]ncc12 | inactive
37 | CC(C)(C)NCC(O)c1ccc(O)c(CO)c1 (configuration not stated) | inactive
38 | O=c1n(CCCN2CCN(c3cccc(Cl)c3)CC2)nc2ccccn12 | inactive
39 | O=C(O)COCCN1CCN(C(c2ccccc2)c2ccc(Cl)cc2)CC1 (configuration not stated) | inactive
40 | CCN(CC)CCCC(C)Nc1ccnc2cc(Cl)ccc12 (configuration not stated) | inactive
41 | CCn1cc(C(=O)O)c(=O)c2cc(F)c(N3CCNC(C)C3)c(F)c21 (configuration not stated) | inactive
42 | CC(C)NCC(O)COc1ccc(COCCOC(C)C)cc1 (configuration not stated) | inactive
43 | CCCC(CCC)C(=O)O | inactive

Row | Structure (SMILES) | outcome
44 | Nc1nc2c(ncn2COCCO)c(=O)[nH]1 | inactive
45 | Cc1cnc(NC(=O)C2=C(O)c3ccccc3S(=O)(=O)N2C)s1 | inactive
46 | O=NN(CCCl)C(=O)NCCCl | inactive
47 | Cc1[nH]c(=O)c(C#N)cc1-c1ccncc1 | inactive
48 | NCCc1ccc(O)c(O)c1 | inactive
49 | CC(C[N+](C)(C)C)OC(N)=O (configuration not stated) | inactive
50 | Cc1ccc(N(CC2=NCCN2)c2cccc(O)c2)cc1 | inactive
51 | CC(=O)Oc1ccccc1C(=O)O | inactive
52 | c1ccc([C@H]2CN3CCSC3=N2)cc1 | inactive
53 | NC[C@H](O)c1ccc(O)c(O)c1 | inactive
54 | NS(=O)(=O)c1cc2c(cc1Cl)NC=NS2(=O)=O | inactive
55 | NCCCC(N)(C(=O)O)C(F)F (configuration not stated) | inactive
56 | N[C@@H]1CONC1=O | inactive
57 | NNCCc1ccccc1 | inactive
58 | N=c1nc(N2CCCCC2)cc(N)n1O | inactive
59 | O=C1CCc2cc(OCCCCc3nnnn3C3CCCCC3)ccc2N1 | inactive

Tested on: not listed separately
Test: qHTS of pediatric cancer cell lines to identify multiple opportunities for drug repurposing: Primary screen for TC32 cells (AID 1347089); note: nearly all actives have a fitted effect of over 60% in size; note: potency is the fitted concentration of half-maximal effect
Conditions: TC32 Ewing sarcoma viability, CellTiter-Glo luminescence, 48 h; series mostly up to 45.8 µM
In short: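 Luminescent CellTiter-Glo read-out of metabolically active TC32 cells after 48 h compound exposure. Primary: MIPE 11-point, 0.78 nM–46 µM; NPC 8-point, 0.59 nM–46 µM. Confirmatory: 11-point dilutions.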

Row | Structure (SMILES) | Potency
60 | O=C1CCC(N2C(=O)c3ccccc3C2=O)C(=O)N1 (configuration not stated) | inactive
61 | Cn1cnc([N+](=O)[O-])c1Sc1ncnc2nc[nH]c12 | 10.8 µM (active) and 10.5 µM (active) and 16.5 µM (active)
62 | CN1CCN(CCCN2c3ccccc3Sc3ccc(C(F)(F)F)cc32)CC1 | inactive
63 | CCOC(=O)N1CCC(=C2c3ccc(Cl)cc3CCc3cccnc32)CC1 | inactive
64 | Oc1ccc(C2CNCCc3c2cc(O)c(O)c3Cl)cc1 (configuration not stated) | inactive
65 | COc1ccc([C@@H]2CC(=O)c3c(O)cc(O[C@@H]4O[C@H](CO[C@@H]5O[C@@H](C)[C@H](O)[C@@H](O)[C@@H]5O)[C@@H](O)[C@H](O)[C@@H]4O)cc3O2)cc1O | inactive
66 | Nc1ccc(S(=O)(=O)Nc2ccnn2-c2ccccc2)cc1 | inactive
67 | CCCCNc1cc(C(=O)O)cc(S(N)(=O)=O)c1Oc1ccccc1 | inactive
68 | CC(C)(C)NCC(O)c1ccc(O)c(CO)c1 (configuration not stated) | inactive
69 | O=c1n(CCCN2CCN(c3cccc(Cl)c3)CC2)nc2ccccn12 | inactive
70 | CCN(CC)CCCC(C)Nc1ccnc2cc(Cl)ccc12 (configuration not stated) | inactive
71 | CCn1cc(C(=O)O)c(=O)c2cc(F)c(N3CCNC(C)C3)c(F)c21 (configuration not stated) | inactive
72 | CCCC(CCC)C(=O)O | inactive
73 | Nc1nc2c(ncn2COCCO)c(=O)[nH]1 | inactive
74 | Cc1cnc(NC(=O)C2=C(O)c3ccccc3S(=O)(=O)N2C)s1 | inactive
75 | O=NN(CCCl)C(=O)NCCCl | inactive
76 | NCCc1ccc(O)c(O)c1 | inactive
77 | CC(C[N+](C)(C)C)OC(N)=O (configuration not stated) | inactive
78 | Cc1ccc(N(CC2=NCCN2)c2cccc(O)c2)cc1 | inactive
79 | CC(=O)Oc1ccccc1C(=O)O | inactive
80 | c1ccc([C@H]2CN3CCSC3=N2)cc1 | inactive
81 | NC[C@H](O)c1ccc(O)c(O)c1 | inactive
82 | N[C@@H]1CONC1=O | inactive
83 | CCOc1cc(N2CCC(O)CC2)ccc1Nc1ncc2c(n1)N(C)c1ccccc1C(=O)N2C | 23.4 µM (active)
84 | NNCCc1ccccc1 | inactive
85 | N=c1nc(N2CCCCC2)cc(N)n1O | inactive
86 | O=C1CCc2cc(OCCCCc3nnnn3C3CCCCC3)ccc2N1 | inactive
87 | COc1cc(Oc2ccnc3cc(OC)c(OC)cc23)ccc1NC(=O)NC(C)c1nccs1 (configuration not stated) | inactive
